Data on 14 compounds can be found in PubChem BioAssay.

Structures are written as SMILES. Active and inactive are the calls of the source.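 How the source made its calls, unless noted: active means fluorescence slope higher than the sample average by over 3 SD (cut at about -0.22 in these data, passing the limit was not always enough); inactive means the rest.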

Test [1] in a line: inhibitors of TNFa-induced NFkB p65 translocation, primary screen, imaging, HUVEC, MLSMR starter and 10KST1 sets (AID 438;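 active means inhibition above 20% together with a positive visual image hit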;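 further: compound added about 3h40 before a 20 min TNFalpha stimulation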;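 on inhibition: signal is the nuclear over cytoplasmic p65 intensity ratio per well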). As to conditions: HUVEC TNFa-induced p65 nuclear translocation; cell count: measured here: nuclei count (cytotoxicity indicator), at 2.08 µM; inhibition: at 2 µM, stronger effect = higher value, 0% TNFa-plus-vehicle, 100% no-TNFa wells.
Test [2] is described as follows: inhibitors of mutant huntingtin aggregation, primary screen, imaging, exon1htt(103Q)mCFP cells, high-content imaging (AID 483;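 active means visual image review flags a hit and inhibition of aggregation exceeds 20%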;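 further: compound exposure lasted 3 days before fixation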;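 on nuclei count: percent of the per-plate median nuclei count of sample wells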). As to conditions: exon1htt(103Q)mCFP cell line, aggregate imaging, at 2 µM; inhibition of aggregation: stronger effect = higher value; nuclei count: measured here: cell count, toxicity.
Test [3] is described as follows: inhibitors of E-selectin induction by TNFa, primary screen, imaging, HUVEC, immunofluorescence, MLSMR starter and 10KST1 sets (AID 487;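 active means visually confirmed hit in the image check and inhibition above 20%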;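 on inhibition: signal is fraction of cell area covered by stained E-selectin grains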;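 on nuclei count: 100% = median nuclei count of all wells on the same plate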). As to conditions: HUVEC TNFalpha-induced E-selectin immunofluorescence imaging, at 2 µM; inhibition: stronger effect = higher value; nuclei count: measured here: cell number, toxicity.
Test [4] concerns the target Voltage-gated potassium channel subunit beta-2 (Rattus norvegicus) (UniProt P62483). Kind of test: KvBeta enzyme negative modulators, primary screen, biochemical, NADPH fluorescence (AID 622).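 Further: slope of raw intensity against log time taken from 70 to 1610 s.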 The conditions noted are these: recombinant KvBeta, 4-cyanobenzaldehyde reduction, at 10 µM, stronger effect = higher value.
Test [5] has the same target. Kind of test: KvBeta positive modulators, primary screen, biochemical, NADPH fluorescence (AID 623;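 active means NADPH fluorescence slope more negative than the mean of all samples by about 3 SD, 99.7% confidence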;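 further: fluorescence intensity change per second fitted from 20 to 320 s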). As to conditions: Recombinant KvBeta, NADPH fluorescence decrease slope, 10 min; at 10 µM; stronger effect = lower value.
Test [6] concerns the target Alpha-2C adrenergic receptor (Homo sapiens) (UniProt P18825). Kind of test: modulators of alpha2C/GIRK thallium flux, primary screen, cell-based, HEK293 alpha2C/GIRK1/2 (AID 624;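 active means fluorescence slope after compound addition differing from the mean of all screened samples at 99.7% confidence, in either direction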;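 further: slope of fluorescence ratio to pre-addition baseline per second over 15 to 24 s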). As to conditions: thallium flux BTC fluorescence, at 10 µM, actives lie on both sides.
Test [7] in a line: inhibitors of Sendai virus-induced IRF3 signaling, primary screen, TLR/RLR signaling modifier project, cell-based, Sendai virus stimulus, luciferase, 10K MLSCN set (AID 602276;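 active means inhibition at or above 50% at 10 µM; inactive means inhibition below 50%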;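 further: firefly luciferase from ISG56 promoter only with Renilla not read in this screen; 0% = Sendai virus plus DMSO and 100% = medium plus DMSO without virus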). The conditions noted are these: HEK293 RL24 IRF3 luciferase reporter, at 10 µM, stronger effect = higher value.
Test [8] is described as follows: inhibitors of poly I:C-induced TLR3 signaling, primary screen, cell-based, poly I:C stimulus, luciferase, 10K MLSCN set (AID 602277;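 active means inhibition of the reporter signal at or above 50%; inactive means inhibition below 50%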). The conditions noted are these: HEK293-TLR3 RL24 IRF3 luciferase reporter, at 10 µM, stronger effect = higher value.

Alpha-2C adrenergic receptor (Homo sapiens), sequence (P18825 whole entry, looked up): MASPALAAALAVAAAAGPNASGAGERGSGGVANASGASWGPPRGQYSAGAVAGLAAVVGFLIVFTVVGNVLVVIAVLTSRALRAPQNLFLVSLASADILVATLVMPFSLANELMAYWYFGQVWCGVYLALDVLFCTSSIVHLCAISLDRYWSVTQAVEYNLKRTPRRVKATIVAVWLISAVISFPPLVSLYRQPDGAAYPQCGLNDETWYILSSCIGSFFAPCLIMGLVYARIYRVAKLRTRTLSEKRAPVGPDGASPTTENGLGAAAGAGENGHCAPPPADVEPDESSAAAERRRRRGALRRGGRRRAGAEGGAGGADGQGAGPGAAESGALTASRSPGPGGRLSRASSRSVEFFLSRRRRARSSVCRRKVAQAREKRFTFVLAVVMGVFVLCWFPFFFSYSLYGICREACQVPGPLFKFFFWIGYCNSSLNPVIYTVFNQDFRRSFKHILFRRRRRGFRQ
Voltage-gated potassium channel subunit beta-2 (Rattus norvegicus), sequence (P62483 whole entry, looked up): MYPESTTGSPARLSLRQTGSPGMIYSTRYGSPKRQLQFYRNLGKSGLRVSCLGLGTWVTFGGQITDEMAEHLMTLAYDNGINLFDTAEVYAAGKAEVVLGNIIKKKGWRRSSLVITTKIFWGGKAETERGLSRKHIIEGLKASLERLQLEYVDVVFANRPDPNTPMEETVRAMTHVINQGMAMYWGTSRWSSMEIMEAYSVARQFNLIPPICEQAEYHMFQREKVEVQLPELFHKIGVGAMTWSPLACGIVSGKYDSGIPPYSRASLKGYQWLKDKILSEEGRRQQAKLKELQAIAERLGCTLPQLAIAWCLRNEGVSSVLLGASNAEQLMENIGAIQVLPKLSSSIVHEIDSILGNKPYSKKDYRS

For `CC1CCc2nn(CC(=O)NCc3ccc(F)cc3)cc2C1` (centres undefined), in test [1], the cell count amounted to 919. Moreover, the inhibition is 1.2% (inactive) in test [1], -72.4% (inactive) in test [3], -0.348% (inactive) in test [7] and 20.2% (inactive) in test [8]. Moreover, the inhibition of aggregation in test [2] is -5.6% (inactive). Further, the nuclei count turned out to be 112% in test [2] and 119% in test [3]. Moreover, the fluorescence slope in test [4] is -0.628 (inactive). Moreover, in test [5], the NADPH fluorescence slope was -3.4e-06 (inactive). The slope in test [6] was 0.00689 (inactive).
As for `CCOC(=O)c1ccc(NS(=O)C23CC4CC(CC(C4)C2)C3)cc1` (centres undefined), the cell count in test [1] is 406. Besides, the inhibition in test [1] is -1.1% (inactive); in test [3], -53.8% (inactive); in test [7] it was -1.97% (inactive); in test [8], 6.33% (inactive). In test [2], the inhibition of aggregation is -7.1% (inactive). Also, the nuclei count was 111% in test [2] and 134% in test [3]. Moreover, the fluorescence slope in test [4] was -0.458 (inactive). Further, the NADPH fluorescence slope in test [5] is -9e-06 (inactive). Further, the slope in test [6] was 0.00476 (inactive).
For `COc1cc(Cn2c(-c3nonc3N)nc3ccccc32)ccc1C`, in test [1], the cell count came out at 329. Also, the inhibition in test [1] was -1.5% (inactive); in test [3], -20.1% (inactive); in test [7], 29.4% (inactive); in test [8], 53.2% (active). The inhibition of aggregation in test [2] was -18.3% (inactive). In addition, the nuclei count in test [2] stood at 65%; in test [3], 99.4%. Also, in test [4], the fluorescence slope was -0.591 (inactive). The NADPH fluorescence slope in test [5] is -1.7e-05 (inactive). In addition, the slope in test [6] was 0.00556 (inactive).
As for `CC1CCN(S(=O)(=O)c2ccc3[nH]c(=O)cc(C(=O)O)c3c2)CC1`, the cell count in test [1] came out at 323. Moreover, the inhibition in test [1] was -20.8% (inactive); in test [3] it was -20% (inactive); in test [7] it was -2.34% (inactive); in test [8], 13% (inactive). Also, in test [2], the inhibition of aggregation is 8.5% (inactive). The nuclei count in test [2] turned out to be 129%; in test [3], 104%. Also, in test [4], the fluorescence slope is -0.463 (inactive). The NADPH fluorescence slope in test [5] is -0.000161 (inactive). Besides, in test [6], the slope was 0.00662 (inactive).
Consider `COc1ccccc1N(C)S(=O)(=O)c1ccc(C(=O)NC2=NCCS2)cc1`, for which, in test [1], the cell count was 458. Moreover, the inhibition in test [1] is 10.9% (inactive); in test [3], -38% (inactive); in test [7], 2.13% (inactive); in test [8], 12% (inactive). The inhibition of aggregation in test [2] is 9.8% (inactive). For the same compound, the nuclei count worked out at 95.4% in test [2] and 110% in test [3]. Besides, the fluorescence slope in test [4] is -0.598 (inactive). In addition, in test [5], the NADPH fluorescence slope is -2.8e-05 (inactive). For the same compound, the slope in test [6] is 0.00655 (inactive).
With `CC1Cc2ccccc2N1C(=O)COC(=O)Cn1nnc(-c2ccccc2)n1` (centres undefined), the cell count in test [1] amounted to 543. Besides, the inhibition is -9% (inactive) in test [1], -39.7% (inactive) in test [3], 11% (inactive) in test [7] and 34.2% (inactive) in test [8]. The inhibition of aggregation in test [2] was -4.6% (inactive). The values for the nuclei count in test [2] and in test [3] were 96.1% and 123%, respectively. In test [4], the fluorescence slope was -0.583 (inactive). Also, in test [5], the NADPH fluorescence slope was -4e-05 (inactive). In addition, the slope in test [6] is 0.00555 (inactive).
With `COc1ccccc1N1CCN(C(=O)CSc2nc3ncnc(N)c3[nH]2)CC1`, in test [1], the cell count was determined as 467. The inhibition is -8.8% (inactive) in test [1], -144% (inactive) in test [3], 16% (inactive) in test [7] and 23.6% (inactive) in test [8]. Further, the inhibition of aggregation in test [2] is -0.2% (inactive). Further, the nuclei count stood at 110% in test [2] and 162% in test [3]. The fluorescence slope in test [4] is -0.52 (inactive). In addition, in test [5], the NADPH fluorescence slope was 7.1e-06 (inactive). The slope in test [6] is 0.00625 (inactive).
In the case of `CCCCn1c(SCC(=O)Nc2ccc(OC)cc2)nc2ccc(N3CCOCC3)cc2c1=O`, the cell count in test [1] was found to be 508. The inhibition in test [1] was -0.6% (inactive); in test [3], -3.4% (inactive); in test [7], 11.2% (inactive); in test [8] it was 13.1% (inactive). For the same compound, in test [2], the inhibition of aggregation is 20.8% (inactive). Also, the nuclei count in test [2] was determined as 44.4%; in test [3] it was 103%. Also, the fluorescence slope in test [4] was -0.407 (inactive). The NADPH fluorescence slope in test [5] was 6.3e-06 (inactive). Besides, in test [6], the slope is 0.00425 (inactive).
As for `Cc1cc2ncn(S(=O)(=O)c3ccc(S(=O)(=O)N4CCOCC4)cc3)c2cc1C`, the cell count in test [1] was 311. The inhibition in test [1] was -3.3% (inactive); in test [3] it was -98.8% (inactive); in test [7], -0.351% (inactive); in test [8], 3.91% (inactive). Also, the inhibition of aggregation in test [2] was 0.7% (inactive). The nuclei count in test [2] was 93.4%; in test [3], 113%. Further, in test [4], the fluorescence slope is -0.518 (inactive). Also, the NADPH fluorescence slope in test [5] was 1.7e-05 (inactive). In addition, the slope in test [6] was 0.00432 (inactive).
`CCN1CCN(CCCNC(=O)c2cc3sccc3n2CC)CC1`: the cell count in test [1] came to 605. Besides, the inhibition in test [1] is 11% (inactive); in test [3] it was 37.9% (inactive); in test [7] it was -14.9% (inactive); in test [8], 15.5% (inactive). In test [2], the inhibition of aggregation is -0.9% (inactive). Also, the nuclei count in test [2] was found to be 105%; in test [3], 108%. Also, the fluorescence slope in test [4] was -0.586 (inactive). The NADPH fluorescence slope in test [5] is -3.5e-05 (inactive). Besides, in test [6], the slope was 0.00699 (inactive).
As to `COc1cccc(C2CC(c3ccc(C)cc3)Nc3nc(N)nn32)c1` (centres undefined), the cell count in test [1] amounted to 538. In addition, the inhibition was 2.3% (inactive) in test [1], 28% (inactive) in test [3], -7.82% (inactive) in test [7] and 16.6% (inactive) in test [8]. For the same compound, the inhibition of aggregation in test [2] is 23.1% (inactive). Moreover, the results for the nuclei count in test [2] and in test [3] were 102% and 101%, respectively. Also, the fluorescence slope in test [4] was -0.564 (inactive). Further, the NADPH fluorescence slope in test [5] is 4e-05 (inactive). For the same compound, the slope in test [6] was 0.0074 (inactive).
In the case of `COc1cccc(C(=O)Nc2ccc(NC(C)=O)cn2)c1`, in test [1], the cell count worked out at 759. In addition, the inhibition in test [1] is -4.3% (inactive); in test [3] it was -84.7% (inactive); in test [7], -36.2% (inactive); in test [8], -56% (inactive). The inhibition of aggregation in test [2] is -0.2% (inactive). For the same compound, the nuclei count in test [2] was found to be 96.3%; in test [3], 123%. Further, the fluorescence slope in test [4] is -0.469 (inactive). Moreover, the NADPH fluorescence slope in test [5] was -5.3e-05 (inactive). The slope in test [6] was 0.00617 (inactive).
With `NC(=O)C1(N2CCCCC2)CCN(C(=O)Nc2ccccc2C(F)(F)F)CC1`, the cell count in test [1] worked out at 312. Also, the inhibition in test [1] was -3.2% (inactive); in test [3] it was -133% (inactive); in test [7] it was 11.1% (inactive); in test [8], 31.2% (inactive). Moreover, in test [2], the inhibition of aggregation is 14.4% (inactive). Besides, the nuclei count amounted to 91.9% in test [2] and 142% in test [3]. The fluorescence slope in test [4] is -0.445 (inactive). Also, the NADPH fluorescence slope in test [5] was 6.2e-06 (inactive). Moreover, the slope in test [6] was 0.00567 (inactive).
With `CC(C)(C)NC(=O)COC(=O)c1snc(C(=O)NC2CCCCC2)c1N`, in test [1], the cell count was found to be 236. For the same compound, the inhibition is 13.3% (inactive) in test [1], -55.6% (inactive) in test [3], 9.79% (inactive) in test [7] and -26% (inactive) in test [8]. Moreover, the inhibition of aggregation in test [2] was 3.3% (inactive). The nuclei count in test [2] turned out to be 99.5%; in test [3], 96.2%. Besides, the fluorescence slope in test [4] is -0.586 (inactive). For the same compound, the NADPH fluorescence slope in test [5] is 2.8e-05 (inactive). Moreover, the slope in test [6] was 0.00501 (inactive).
